Compound activity (PubChem)
Rows were chosen to be rich in hits. Some 3% of all compounds tested hit in one or more screens of this group.
pPAFAH FP inh = inhibitors of human plasma PAF acetylhydrolase (pPAFAH); Q13093; recombinant pPAFAH, FP-rhodamine probe fluorescence polarization; inhibition, % at 3.39 µM; 1.5% of 330,000 active;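 active means inhibition above the mean inhibition across the screen plus 3 SD, cut at about 25% in these data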;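 further: inhibitors block binding of the rhodamine activity-based probe so polarization drops; 0% = enzyme with DMSO and 100% = wells lacking pPAFAH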
PP5 inh = inhibitors of human protein phosphatase 5 (PP5). P53041. purified PP5c, OMFP substrate fluorescence. inhibition, % at 6.7 µM. 0.18% of 320,000 active. AID 1987;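 active means inhibition above the campaign's mean inhibition across all tested compounds plus 3 SD, cut at about 9.5% in these data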;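 further: 0% = DMSO only and 100% = 100 µM cantharidin control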
Target sequence (P53041 whole entry, looked up): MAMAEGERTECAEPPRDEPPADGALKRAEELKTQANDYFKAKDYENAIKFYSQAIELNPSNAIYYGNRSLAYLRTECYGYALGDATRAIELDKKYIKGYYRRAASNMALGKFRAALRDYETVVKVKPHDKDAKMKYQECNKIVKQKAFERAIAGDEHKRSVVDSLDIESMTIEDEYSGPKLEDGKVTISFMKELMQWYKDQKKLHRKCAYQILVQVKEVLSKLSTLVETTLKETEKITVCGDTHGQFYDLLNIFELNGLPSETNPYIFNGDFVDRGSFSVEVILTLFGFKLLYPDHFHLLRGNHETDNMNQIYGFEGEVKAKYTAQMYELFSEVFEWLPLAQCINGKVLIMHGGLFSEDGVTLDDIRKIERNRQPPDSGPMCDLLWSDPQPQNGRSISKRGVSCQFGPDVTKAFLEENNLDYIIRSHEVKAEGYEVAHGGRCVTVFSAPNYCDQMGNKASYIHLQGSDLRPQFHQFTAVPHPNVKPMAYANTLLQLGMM
PAFAH2 inh = PAFAH2 (human) inhibition; 0.99% of 340,000 active; recombinant PAFAH2, FP-rhodamine activity probe, fluorescence polarization; Q99487; inhibition, % at 3.39 µM; AID 492956;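 active means inhibition above the mean over all tested compounds plus 3 SD, cut at about 30% in these data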;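 further: inhibitors block probe labeling of enzyme so polarization drops; 0% = enzyme with DMSO and 100% = wells lacking PAFAH2 protein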
PAFAH1B3 inh = PAFAH1B3 (human) inhibition; inhibition, % at 3.39 µM; recombinant PAFAH1B3, FP-rhodamine probe, fluorescence polarization; 0.28% of 340,000 active; Q15102;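 active means inhibition above the screen-wide average of all tested compounds plus 3 SD, cut at about 25% in these data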;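 further: 0% = enzyme with DMSO only and 100% = wells lacking PAFAH1B3 protein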
Fh CTSL1 inh = cathepsin L1 inhibition, PFM18AAP counter-screen. recombinant F. hepatica cathepsin L1, Z-Leu-Arg-MCA fluorescence. inhibition, % at 5.96 µM. AID 1906. 0.49% of 300,000 active;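 active means inhibition above the mean of all tested compounds plus 3 SD, set per screening campaign, cut at about 17% in these data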;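 further: 0% = plate median of test compound wells and 100% = 1 µM Z-Phe-Ala-diazomethylketone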
PAFAH1B2 FP inh = blocks human PAF acetylhydrolase 1b catalytic subunit 2. recombinant PAFAH1B2, FP-rhodamine activity probe, fluorescence polarization. inhibition, % at 3.39 µM. 1.2% of 340,000 active. AID 492953;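 active means inhibition above the mean of all tested compounds plus 3 SD, cut at about 24% in these data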;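 further: 0% = enzyme with DMSO and 100% = wells lacking PAFAH1B2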
An asterisk follows results filed as active; . = no result shown.

SMILES	pPAFAH FP inh	PP5 inh	PAFAH2 inh	PAFAH1B3 inh	Fh CTSL1 inh	PAFAH1B2 FP inh
CC(C(=O)Nc1ccc(N2CCOCC2)cc1)N1C(=O)NC(C)(C)C1=O (configuration not stated)	-3	-1	5	3	.	4
COc1ccc(NS(=O)(=O)c2cccc(C(=O)NCC(c3ccc(OC)cc3)N3CCOCC3)c2)cc1 (configuration not stated)	32*	0	-3	6	3	-1
CCCn1c(N)c(C(=O)CN(C)CC(=O)Nc2ccccc2C(F)(F)F)c(=O)[nH]c1=O	2	-2	1	10	.	0
CC(=O)Nc1ccc(C=NNc2ccc([N+](=O)[O-])cc2S(=O)(=O)Nc2ccccc2C(=O)O)cc1	26*	.	1	2	.	3
CC(Sc1ccc(S(=O)(=O)N2CCN(C)CC2)cn1)C(=O)NC1(C#N)CCCCC1 (configuration not stated)	.	.	6	3	.	31*
Cc1cc(Br)ccc1NC(=O)C1C2CCC(O2)C1C(=O)O (configuration not stated)	1	63*	4	6	2	1
O=C(CC1SC(=O)N(c2ccccc2)C1=O)Nc1ccc(Cl)cc1 (configuration not stated)	22	0	-1	2	7	3
O=C(COC(=O)C12CC3CC(CC(Br)(C3)C1)C2)Nc1ccc2[nH]c(=O)[nH]c2c1	7	1	3	2	3	37*
O=C(Nc1cccc(N=Cc2cc(Cl)cc(Br)c2O)c1)c1ccco1	16	2	0	8	18*	3
CCN(CC)S(=O)(=O)c1ccc(C)c(NC(=O)COC(=O)CCC(=O)c2cccs2)c1	7	1	9	-1	.	0
COc1ccc(CNC(=O)COc2ccc(S(=O)(=O)N3CCOCC3)cc2)cc1	7	-1	2	2	-2	3
O=C(Nc1cc(C(F)(F)F)ccc1-n1cncn1)c1ccc([N+](=O)[O-])o1	7	-2	4	2	6	3
CCCCOc1ccc(S(=O)(=O)NC(=O)NCc2ccc(OCCC)cc2)cc1	8	-1	5	3	2	42*
COC(=O)C1CN(S(=O)(=O)c2ccccc2)CCN1S(=O)(=O)c1ccccc1 (configuration not stated)	-4	1	-9	0	58*	3
Cc1nnc(NC(=O)CC23CC4CC(CC(C4)C2)C3)s1	3	0	3	7	-3	28*
Fc1cccc(F)c1/C=C/c1ccc2ccccc2n1	4	3	-9	3	-1	-3
CCCCCCCCN1[C@@H](CC(=O)O)c2ccc(C(F)(F)F)cc2S1(=O)=O	11	2	14	1	5	31*
O=[N+]([O-])c1cc(CN2CCCC2)c2cccnc2c1O	66*	3	36*	19	10	4
COc1ccc(C(=O)CNc2cccc(F)c2)cc1	0	2	7	10	-3	7
Cc1ccc(C(=O)N/C(=C/c2ccco2)C(=O)NCC2CCCO2)cc1 (configuration not stated)	9	-1	-11	-2	9	0
CCNC(=O)n1nccc1C(C)Oc1ccc(Cl)cc1 (configuration not stated)	14	0	7	1	-1	58*
Cc1ccc(NS(=O)(=O)c2ccc(C(=O)N3CCN(c4ccccn4)CC3)cc2)cc1	25*	3	-1	0	2	6
CC(NS(=O)(=O)c1ccccc1Cl)C1CC2CCC1C2 (configuration not stated)	3	0	-9	0	5	26*
O=C(O)c1cccc(-n2c(O)c(C=C3N=c4ccccc4=N3)sc2=S)c1	29*	-1	3	5	-2	5
COc1ccc(S(=O)(=O)Nc2ccc3c(c2)C(=O)N([C@H](C)CO)C[C@H](C)[C@@H](CN(C)S(=O)(=O)c2ccc(OC)cc2)O3)cc1	.	.	3	1	.	19
SMILES	pPAFAH FP inh	PP5 inh	PAFAH2 inh	PAFAH1B3 inh	Fh CTSL1 inh	PAFAH1B2 FP inh
COc1ccc(-c2cc(C(=O)O)c3c(C)nn(-c4ccccn4)c3n2)cc1	0	0	.	.	0	.
CC(=O)N1CCCc2cc(S(=O)(=O)N3CCCC(C(=O)NCc4ccccc4Cl)C3)ccc21 (configuration not stated)	7	0	3	3	1	3
Cc1ccc(NC(=O)COc2coc(CN3CCc4ccccc4C3)cc2=O)c(C)c1	25*	-1	4	8	-2	9
Oc1ccc(C=Nc2ccc(N3CCOCC3)cc2)c(O)c1	26*	2	14	2	4	9
CN(CC(=O)Nc1ccc(F)c(F)c1F)C(=O)CCN1C(=O)C2CCCCC2C1=O (configuration not stated)	0	2	0	4	.	0
O=C(CCl)NCc1cc(-c2ccc(Cl)cc2)no1	-1	1	-6	-1	35*	8
O=C1C(Cl)=C(N2CCCCCC2)C(=O)N1c1ccccc1	2	3	6	3	19*	3
Cc1cccc2sc(N(CCN3CCOCC3)C(=O)CCS(=O)(=O)c3ccccc3)nc12	3	0	1	1	17*	1
O=C(CN1CCN(c2ccc(O)cc2)CC1)Nc1ccc(SC(F)F)cc1	33*	-1	-5	7	2	-1
O=C(O)c1ccccc1NS(=O)(=O)c1ccc(NNC(=S)Nc2ccc(OC(F)F)cc2)c([N+](=O)[O-])c1	.	.	70*	56*	.	60*
Cc1cccc2c(N=Nc3ccc(S(=O)(=O)Nc4ccc(Cl)cc4)cc3[N+](=O)[O-])c(O)[nH]c12	33*	-2	-20	3	0	-6
COc1cc(C2Nc3cccc4cccc(c34)N2)ccc1O	5	0	-29	37*	-3	25*
Cc1ccc(SCCc2ccc(C)nc2)cc1	0	3	2	12	14	28*
O=C(CN1C(=O)NC2(CCCC2)C1=O)NCc1ccc(Cl)cc1	3	.	9	-7	.	5
O=C(c1ccco1)N1CCN(c2ccc(F)cc2)CC1	2	0	-1	2	-1	1
O=C(Cc1cccc2ccccc12)NN1C(=O)/C(=C\c2cccnc2)SC1=S	3	0	-8	0	1	3
COc1ccc(NS(=O)(=O)c2cccc(NC(=O)C34CCC(CC3)C4)c2)cc1	26*	6	10	4	-1	7
CC1=C(C(=O)OCc2ccccc2)C(c2ccsc2)C(C#N)=C(N)O1 (configuration not stated)	6	4	-2	7	-9	6
c1ccc(Cc2nnc3sc(C4COc5ccccc5O4)nn23)cc1 (configuration not stated)	6	0	0	-3	18*	-1
CN(C)CCCN(C(=O)CCS(=O)(=O)c1ccccc1)c1nc2cc3c(cc2s1)OCO3	5	2	-9	12	29*	4
CCOC(=O)C1CCCN(S(=O)(=O)c2ccc(S(=O)(=O)N3CCCC3)cc2)C1 (configuration not stated)	-5	-2	15	7	6	-3
CCOc1ccc(N2C(=O)CS/C2=C(\C(Cl)=C(Cl)Cl)[N+](=O)[O-])cc1	28*	1	0	11	4	2
Clc1ccc(COc2cccc(CNCc3ccncc3)c2)cc1	7	0	6	6	-1	33*
